# From PubChem BioAssay (NCI)
# This is part of a sample that, as a whole, favours compounds with a hit. Of some 79,000 tested, about 15% had one in any assay. A number with no mark means an inactive call. Active and inactive are the calls of the source. No stated cut-off is given here; in the data, active means growth inhibition above about 70%; inactive means the rest.
# Legend:
# [1] = NCI Yeast Anticancer Drug Screen. Data for the rad50 strain (AID 155);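 further: 0% = growth of vehicle-only cultures of the same strain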; details: S. cerevisiae rad50 strain growth inhibition, active compounds read high
# Procedure, shortened: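 Genetically altered yeast (DNA repair pathway); compound treatment; growth inhibition vs vehicle ctrl.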
# [2] = NCI Yeast Anticancer Drug Screen. Data for the mec2-1 strain (AID 157); details: S. cerevisiae mec2-1 strain, active compounds read high
# Procedure, shortened: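 Mutant yeast (mec2-1) grown with compound; growth inhibition relative to vehicle control reported.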
# [3] = NCI Yeast Anticancer Drug Screen. Data for the sgs1 mgt1 strain (AID 161);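 further: 0% = growth of cultures given vehicle only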; details: S. cerevisiae sgs1 mgt1 strain, active compounds read high
# Procedure, shortened: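 Growth of a repair-deficient yeast mutant was monitored after compound treatment and expressed as inhibition relative to vehicle-treated cultures.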
# [4] = NCI Yeast Anticancer Drug Screen. Data for the cln2 rad14 strain (AID 165);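 further: 0% = growth equal to vehicle treated cultures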; details: S. cerevisiae cln2 rad14 strain, active compounds read high
# Procedure, shortened: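 Readout is yeast growth inhibition versus vehicle-treated controls, using a strain with cln2 and rad14 alterations exposed to compound.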
# [5] = NCI Yeast Anticancer Drug Screen. Data for the bub3 strain (AID 167); details: S. cerevisiae bub3 mutant strain, active compounds read high
# Procedure, shortened: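 Yeast carrying a defined mutation is treated with each compound, and growth is compared with that of vehicle-exposed cells to give inhibition.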
# [6] = NCI Yeast Anticancer Drug Screen. Data for the mlh1 rad18 strain (AID 175); details: S. cerevisiae mlh1 rad18 strain growth inhibition, active compounds read high
# Procedure, shortened: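 Genetically defined yeast (DNA repair-deficient) exposed to compounds; growth inhibition determined relative to vehicle.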
# [7] = at 5.0 µM (retest, dose inferred, filed as 0.5)
# [8] = at 50.0 µM (retest, dose inferred, filed as 5.0)
Compound,"growth inhibition [1, 7]","growth inhibition [1, 8]",growth inhibition ([1]; at 50.0 µM),"growth inhibition [2, 7]","growth inhibition [2, 8]",growth inhibition ([2]; at 50.0 µM),"growth inhibition [3, 7]","growth inhibition [3, 8]",growth inhibition ([3]; at 50.0 µM),"growth inhibition [4, 7]","growth inhibition [4, 8]",growth inhibition ([4]; at 50.0 µM),"growth inhibition [5, 7]","growth inhibition [5, 8]",growth inhibition ([5]; at 50.0 µM),"growth inhibition [6, 7]","growth inhibition [6, 8]",growth inhibition ([6]; at 50.0 µM)
CCCCC(CC)COC(=O)c1cc2ccccc2oc1=O (stereo unspecified),3%,7%,70.8% (active),1%,13%,61.8%,3%,21%,68.5%,5%,4%,49.5%,11%,35%,79.6% (active),3%,19%,67.8%
F[Si](c1ccccc1)(c1ccccc1)c1ccccc1,-3%,75% (active),62%,3%,87% (active),25.3%,8%,79% (active),32.1%,0%,82% (active),41.6%,-5%,98% (active),45.6%,10%,94% (active),79.5% (active)
COc1cc(O)c2c(c1)C(=O)c1cc3c(c(O)c1C2=O)C(OC1OC(C)C(O)C(O)C1OC)C(OC)C(C)(O)C3=O (stereo unspecified),95% (active),99% (active),92.5% (active),35%,99% (active),93.4% (active),35%,99% (active),93.7% (active),12%,99% (active),89.9% (active),15%,99% (active),93.3% (active),58%,99% (active),92.8% (active)
N#CCC(=O)N/N=C(/CC1(O)C(=O)Nc2c(Cl)cc(Cl)cc21)c1ccccc1 (stereo unspecified),2%,35%,69.4%,10%,43%,59.6%,-1%,-6%,71.1% (active),-7%,23%,-20%,3%,22%,26.4%,5%,16%,75.2% (active)
CN(C)c1ccc(C=Nc2ccc(OCCCCCCCCCCC(=O)O)cc2)cc1,100% (active),100% (active),82.5% (active),100% (active),99% (active),59.9%,77% (active),86% (active),76.7% (active),77% (active),92% (active),75% (active),73% (active),84% (active),84.5% (active),100% (active),100% (active),71.5% (active)
Cc1c[n+](CC(=O)c2ccc(I)cc2)c(C)s1,0%,13%,-16.2%,-1%,2%,4.1%,-1%,12%,-2.85%,-4%,-5%,46.3%,-2%,9%,1.7%,-2%,-2%,16.8%
CCCN(CCC)C(=O)c1nc(N)nc(-c2ccc(OC)cc2)c1-c1ccc(OC)cc1,9%,9%,-23.6%,-1%,-1%,-30.1%,-6%,-6%,29.4%,0%,0%,2.55%,-10%,-10%,-21.4%,-9%,-9%,-42%
CCCCCCCCCCCCCC(=O)CC(=O)c1c(O)cccc1O,2%,-7%,-9.1%,-3%,-1%,-5.8%,7%,-13%,-3.9%,10%,12%,-64.6%,-11%,-5%,7%,35%,17%,17.1%
CCCOc1cc(C(=O)OCCN(CC)CC)cc(OCCC)c1OCCC,6%,29%,36.9%,6%,19%,15.8%,4%,43%,44.8%,8%,13%,15.1%,-21%,12%,23%,0%,41%,61.8%
O=C(Nc1ncnc2c1ncn2C1CC(O)C(CO)O1)c1ccccc1 (stereo unspecified),1%,1%,-2.25%,-2%,0%,-11.3%,-1%,1%,-0.05%,-6%,-2%,-23.9%,-2%,-1%,54.1%,-4%,4%,-17.8%
Cc1cccc2c1Oc1cc(Cl)ccc1C2NC(=O)CCN1CCN(CCO)CC1 (stereo unspecified),0%,29%,38%,-11%,-13%,-0.05%,-3%,6%,38.1%,11%,26%,25.6%,-8%,11%,39.4%,3%,29%,70.3% (active)
OCC(c1ccccc1)[P+](c1ccccc1)(c1ccccc1)c1ccccc1 (stereo unspecified),2%,34%,79.2% (active),-8%,45%,49.9%,-9%,0%,74.3% (active),-42%,-1%,31.9%,0%,13%,26.3%,-14%,5%,59.6%
CN(C)c1ccccc1CN1CCCN(Cc2ccccc2N(C)C)C1,-4%,7%,69.8%,8%,26%,50%,1%,35%,75.2% (active),0%,2%,4.45%,2%,6%,1.5%,18%,35%,63.3%
O=C(CC1(O)CCCCC1)OC1CCCC1,-1%,0%,58.3%,-1%,-11%,-13.2%,1%,0%,5.85%,-14%,19%,62.8%,5%,-10%,-58.9%,7%,10%,6.2%
O=C1C(Cl)=C(N2C(=O)CCC2=O)C(=O)c2ccccc21,77% (active),98% (active),87.6% (active),99% (active),99% (active),90.4% (active),99% (active),100% (active),91.6% (active),94% (active),99% (active),89.4% (active),100% (active),99% (active),88.9% (active),72% (active),98% (active),89% (active)
c1ccc([B-](c2ccccc2)(c2ccccc2)c2ccccc2)cc1,-3%,-6%,98.2% (active),-4%,-1%,95% (active),0%,-3%,98.2% (active),4%,-16%,98.4% (active),5%,2%,93.3% (active),1%,-2%,98.5% (active)
CC(C)NCCCNc1nc(NCCCNC(C)C)c2nc(-c3ccccc3)c(-c3ccccc3)nc2n1,4%,82% (active),52%,1%,88% (active),58.7%,-2%,86% (active),53.4%,-3%,56%,55.8%,0%,35%,50.1%,2%,90% (active),57.2%
